# Experimental data as given in PubChem BioAssay (NCATS).
# Results filed as inconclusive are left out. Activity calls are given as the source filed them. Calls come from the whole dose curve; as a rule, active = well fitted curve in the direction sought with a large enough effect; inconclusive = small, poorly fitted or top-dose-only effect, or another doubt; inactive = no such curve, though single readings can be large; an effect the other way counts as inactive or inconclusive.
# Biological target: Ubiquitin carboxyl-terminal hydrolase 1 (Homo sapiens) (UniProt O94782)
# Assay: Inhibitors of USP1/UAF1: Pilot qHTS (AID 504865);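 note: rhodamine fluorescence freed from ubiquitin-rhodamine substrate followed over time; top concentration of the series differs between compounds; nearly all actives have a fitted effect of over 35% in size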
# Details: purified USP1/UAF1, Ub-rhodamine cleavage fluorescence; series mostly up to 114 µM; activity change, negative = inhibition: at the top concentration
# How it was run: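 Kinetic fluorescence assay: 1nM USP1/UAF1, 15 min compound preincubation, then 150nM Ub-Rho; 480/540 nm.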
# % is set by controls: 0 for no effect and ±100 for the full control effect.
# Ubiquitin carboxyl-terminal hydrolase 1 (Homo sapiens), sequence (O94782 whole entry, looked up): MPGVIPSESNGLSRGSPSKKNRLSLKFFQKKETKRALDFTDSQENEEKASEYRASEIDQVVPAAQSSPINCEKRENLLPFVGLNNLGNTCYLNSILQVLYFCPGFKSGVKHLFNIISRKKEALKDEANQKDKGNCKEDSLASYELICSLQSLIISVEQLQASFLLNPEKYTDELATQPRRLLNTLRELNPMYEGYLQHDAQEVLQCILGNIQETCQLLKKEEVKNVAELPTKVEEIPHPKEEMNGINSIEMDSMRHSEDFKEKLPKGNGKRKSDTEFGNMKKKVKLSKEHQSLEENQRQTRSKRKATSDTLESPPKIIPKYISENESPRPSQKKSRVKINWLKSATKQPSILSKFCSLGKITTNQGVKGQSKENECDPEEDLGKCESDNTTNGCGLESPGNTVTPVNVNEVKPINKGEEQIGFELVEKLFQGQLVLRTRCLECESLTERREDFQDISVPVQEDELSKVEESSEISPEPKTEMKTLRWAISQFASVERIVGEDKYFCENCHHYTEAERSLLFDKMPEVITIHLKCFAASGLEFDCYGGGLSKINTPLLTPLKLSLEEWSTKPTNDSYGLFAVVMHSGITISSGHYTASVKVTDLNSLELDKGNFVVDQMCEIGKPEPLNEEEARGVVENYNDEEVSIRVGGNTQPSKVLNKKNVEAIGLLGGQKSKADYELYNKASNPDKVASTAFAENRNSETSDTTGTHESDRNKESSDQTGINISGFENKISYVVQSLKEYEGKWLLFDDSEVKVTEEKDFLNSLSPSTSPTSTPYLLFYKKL
SMILES,Potency,"activity change, negative = inhibition"
NC12CC3CC(CC(C3)C1)C2,inactive,
CCC1(c2ccccc2)C(=O)NCNC1=O,,-3.78% (inactive)
O=C(c1ccc(F)cc1)C1CCN(CCn2c(=O)[nH]c3ccccc3c2=O)CC1,inactive,
CC1COc2c(N3CCN(C)CC3)c(F)cc3c(=O)c(C(=O)O)cn1c23 (stereo not drawn),,-6.45% (inactive)
Nc1ccn([C@H]2CC[C@@H](CO)O2)c(=O)n1,inactive,
CCN1CCCC1CNC(=O)c1cc(S(=O)(=O)CC)c(N)cc1OC (stereo not drawn),,-2.54% (inactive)
O=c1c(-c2ccc(O)cc2)coc2cc(O)cc(O)c12,inactive,
CC12CC3CC(C)(C1)CC(N)(C3)C2,inactive,
O=C(C1CCCCC1)N1CC(=O)N2CCc3ccccc3C2C1 (stereo not drawn),,-0.442% (inactive)
CNCCCC12CCC(c3ccccc31)c1ccccc12,inactive,
O=C(Nc1ccc([N+](=O)[O-])cc1Cl)c1cc(Cl)ccc1O,inactive,

# System: not listed separately
# Assay: qHTS for Inhibitors of ATXN expression: Validation of Cytotoxic Assay (AID 588349)
# Details: cytotoxicity counter-screen for ATXN expression inhibitors, cell viability; series mostly up to 57.1 µM; activity change, negative = cytotoxicity: at the top concentration
# How it was run: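 HEK293 cells were dosed with titrated compounds for 72 hr at 37 degrees C. Viability was read by CellTiter Glo luminescence, with intracellular ATP as the marker of cell survival.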
row,SMILES,"activity change, negative = cytotoxicity"
1,Cc1cn([C@H]2C=C[C@@H](CO)O2)c(=O)[nH]c1=O,-11.5% (inactive)
2,CN1CCC(=C2c3ccccc3C=Cc3ccccc32)CC1,-28.8% (inactive)
3,CC(C)C(=O)Nc1ccc([N+](=O)[O-])c(C(F)(F)F)c1,-8.81% (inactive)
4,O=c1c(-c2ccc(O)cc2)coc2cc(O)cc(O)c12,-14.9% (inactive)

# System: not listed separately
# Assay: qHTS for Inhibitors of ATXN expression: Validation (AID 588378); note: nearly all actives have a fitted effect of over 75% in size; note: potency is the fitted concentration of half-maximal effect
# Details: cell-based ATXN2 expression reporter assay, luminescence; series mostly up to 57.1 µM; activity change, negative = inhibition: at the top concentration
# How it was run: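 Validation of ATXN2 expression inhibitors uses a cell-based luciferase fusion reporter in HEK293 cells, with 24 h compound exposure and paired viability (fluorescence) and reporter (luminescence) end-point reads.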
SMILES,"activity change, negative = inhibition",Potency
COC(=O)Nc1nc2ccc(C(=O)c3cccs3)cc2[nH]1,6.89% (inactive),
CCC1(C)CC(=O)NC1=O (stereo not drawn),-8.41% (inactive),
Cc1cn([C@H]2C=C[C@@H](CO)O2)c(=O)[nH]c1=O,5.19% (inactive),
Fc1ccc([C@@H]2CCNC[C@H]2COc2ccc3c(c2)OCO3)cc1,,35.5 µM (active)
C[C@H]1c2cccc(O)c2C(O)=C2C(=O)[C@]3(O)C(O)=C(C(N)=O)C(=O)[C@@H](N(C)C)[C@@H]3[C@@H](O)[C@@H]21,10.2% (inactive),
CCOC(=O)c1ncn2c1CN(C)C(=O)c1cc(F)ccc1-2,6.39% (inactive),
CS(=O)(=O)Nc1ccc([N+](=O)[O-])cc1Oc1ccccc1,-20.5% (inactive),
NCCCCCC(=O)O,13.6% (inactive),
NC(CO)C(=O)NNCc1ccc(O)c(O)c1O (stereo not drawn),-19.5% (inactive),
COc1ccccc1OCC(O)CN1CCN(CC(=O)Nc2c(C)cccc2C)CC1 (stereo not drawn),-9.33% (inactive),
COc1ccc2c(c1)c(CC(=O)O)c(C)n2C(=O)c1ccc(Cl)cc1,-9.37% (inactive),
Nc1nnc(-c2cccc(Cl)c2Cl)c(N)n1,-1.24% (inactive),
Cc1ccccc1N1C(=O)c2cc(S(N)(=O)=O)c(Cl)cc2NC1C (stereo not drawn),-10.8% (inactive),
OCCN(CCO)c1nc(N2CCCCC2)c2nc(N(CCO)CCO)nc(N3CCCCC3)c2n1,-20.7% (inactive),
CC(C)NCC(O)COc1ccc(CCOCC2CC2)cc1 (stereo not drawn),-19.6% (inactive),
CCc1cccc2c3c([nH]c12)C(CC)(CC(=O)O)OCC3 (stereo not drawn),-12.7% (inactive),
COc1nc(C)nc(Cl)c1NC1=NCCN1,5.74% (inactive),
NC12CC3CC(CC(C3)C1)C2,12.6% (inactive),
CCC1(c2ccccc2)C(=O)NCNC1=O,-19.4% (inactive),
O=C(c1ccc(F)cc1)C1CCN(CCn2c(=O)[nH]c3ccccc3c2=O)CC1,-7.4% (inactive),
CC1COc2c(N3CCN(C)CC3)c(F)cc3c(=O)c(C(=O)O)cn1c23 (stereo not drawn),5.76% (inactive),
Nc1ccn([C@H]2CC[C@@H](CO)O2)c(=O)n1,-5.96% (inactive),
CCN1CCCC1CNC(=O)c1cc(S(=O)(=O)CC)c(N)cc1OC (stereo not drawn),0.925% (inactive),
O=c1c(-c2ccc(O)cc2)coc2cc(O)cc(O)c12,212% (inactive),
CC12CC3CC(C)(C1)CC(N)(C3)C2,-27% (inactive),
O=C(C1CCCCC1)N1CC(=O)N2CCc3ccccc3C2C1 (stereo not drawn),-13.6% (inactive),
CNCCCC12CCC(c3ccccc31)c1ccccc12,,15.8 µM (active)
O=C(Nc1ccc([N+](=O)[O-])cc1Cl)c1cc(Cl)ccc1O,-44.9% (inactive),
